For orientation: inhibition means the change of the read-out against control, counted positive when it falls.

Type in all cases: functional
Assay [1] concerns the target Solute carrier family 2, facilitated glucose transporter member 1 (Homo sapiens) (UniProt P11166). The experiment in a line: ST_JUDE_LEISH: Cytotoxicity at 2uM final concentration against transgenic Leishmania Mexicana promastigotes LmGLUT1 that are glucose transport deficient and complemented with the human glucose transporter GLUT1. Activity is measured by DNA content using SYBR green in vitro.

Assay [2] deals with Hexose transporter 1 (Plasmodium falciparum) (UniProt O97467). Nature of the assay: ST_JUDE_LEISH: Cytotoxicity at 2uM final concentration against transgenic Leishmania Mexicana promastigotes LmPfHT that are glucose transport deficient and complemented with the Plasmodium falciparum hexose transporter. Activity is measured by DNA content using SYBR green in vitro.
Assay [3] has as its target Glucose transporter (Leishmania mexicana) (UniProt O61059). The experiment in a line: ST_JUDE_LEISH: Cytotoxicity at 2uM final concentration against transgenic Leishmania Mexicana promastigotes LmGT2 that are glucose transport deficient and complemented with the L. Mexicana glucose transporter 2. Activity is measured by DNA content using SYBR green in vitro.

Solute carrier family 2, facilitated glucose transporter member 1 (Homo sapiens), sequence (P11166 whole entry): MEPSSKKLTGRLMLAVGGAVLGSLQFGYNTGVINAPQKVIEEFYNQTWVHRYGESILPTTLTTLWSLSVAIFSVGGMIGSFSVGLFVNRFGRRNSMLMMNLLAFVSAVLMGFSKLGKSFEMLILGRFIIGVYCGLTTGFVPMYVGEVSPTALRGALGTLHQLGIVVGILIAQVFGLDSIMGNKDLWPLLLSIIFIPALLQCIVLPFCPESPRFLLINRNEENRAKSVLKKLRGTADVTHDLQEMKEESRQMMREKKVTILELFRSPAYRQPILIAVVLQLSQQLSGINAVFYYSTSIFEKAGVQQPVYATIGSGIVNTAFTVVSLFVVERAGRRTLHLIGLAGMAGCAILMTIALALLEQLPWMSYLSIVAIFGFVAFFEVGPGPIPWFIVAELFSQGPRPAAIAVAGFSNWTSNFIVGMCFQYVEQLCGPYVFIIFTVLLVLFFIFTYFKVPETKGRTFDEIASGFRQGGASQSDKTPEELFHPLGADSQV

Regarding `Oc1ccc(CCNc2nc(NCc3ccc4cc(Cl)ccc4c3)nc(N3CCNCC3)n2)cc1`, the inhibition in assay [1] is -0.16%; in assay [2], 1.41%; in assay [3], 0.67%.
As to `CCOC(=O)c1ccc(NC(=O)N[C@H]2CCN(CCCCCNC(=O)/C=C/c3ccc(Cl)c(Cl)c3)C2)cc1`, the inhibition in assay [1] is 4.4%; in assay [2] it was 2.51%; in assay [3], 5.84%.
With `CN(C)CCCNCc1cn(S(=O)(=O)c2ccccc2Cl)c2ccccc12`, the inhibition in assay [1] stood at 5.36%; in assay [2], 5.25%; in assay [3] it was 7.6%.
On the same counts, the results for `O=[N+]([O-])c1cccc(NC(=S)N2CCCN(Cc3ccc(F)cc3F)CC2)c1` are 0.91%, 1% and 0.66%.
Turning to `Cc1ccccc1N1CCN(c2ccc(C(=O)NC3CC3)cn2)CC1`, the inhibition was 10.9% in assay [1], 8.46% in assay [2] and 4.25% in assay [3].
Consider `CC(=NNC(S)=NC(C)(C)C)c1ccccn1`, for which the inhibition in assay [1] was 65.9%; in assay [2], 69.5%; in assay [3], 49.6%.
As to `CCOc1cc(C(=O)N[C@@H](Cc2ccccc2)[C@H](O)CNCc2cc(OC)cc(OC)c2)cc(N2CCCCS2(=O)=O)c1`, the inhibition was 0.3% in assay [1], -0.68% in assay [2] and -1.52% in assay [3].
As to `CCCCCN1CCCC1CNS(=O)(=O)c1ccc(C(=O)Nc2cccc(C(F)(F)F)c2)cc1` (stereo not drawn), the values for the inhibition in assay [1], in assay [2] and in assay [3] were 0.76%, 0.61% and 0.19%, respectively.
On the same counts, the results for `O=C(Cn1c(CCc2cccc(F)c2F)nc(=O)c2ccccc21)N(Cc1ccc(-c2ccc(C(F)(F)F)cc2)cc1)C1CCN(C2=NCCS2)CC1` are 3.56%, 4.28% and 4.67%.
With `Cc1ccc(C)c(S(=O)(=O)Nc2ccc(Br)cc2C(=O)Nc2cccc(C(F)(F)F)c2)c1`, the inhibition in assay [1] was 0.14%; in assay [2] it was 0.63%; in assay [3] it was -1.9%.
Regarding `O=C(O)c1ccc(OCOCOc2ccc(C(=O)O)c(O)c2)cc1O`, the inhibition in assay [1] was 5.67%; in assay [2] it was 5.54%; in assay [3] it was 3.43%.
Consider `CS(=O)(=O)NCCCNCc1ccc(-c2ccc(-c3nc4cc(F)ccc4[nH]3)cc2)cc1`, for which the inhibition was 7.49% in assay [1], 4.28% in assay [2] and 4.63% in assay [3].
In the case of `COc1cc2c(cc1NS(=O)(=O)c1ccc(OCc3ccc(Br)cc3)cc1)CCN(C1CCC1)CC2`, the results for the inhibition in assay [1], in assay [2] and in assay [3] were 0.64%, -0.8% and -0.51%, respectively.
For the molecule `CCCC1CCNC(C(O)c2ccnc3ccc(OC)cc23)C1` (stereo not drawn), the inhibition in assay [1] came to 1.89%; in assay [2], 1.16%; in assay [3], 2.16%.
Turning to `O=C(Nc1ccc(Cl)cc1)c1cccc2nc(C(F)(F)F)[nH]c12`, the inhibition in assay [1] worked out at 9.28%; in assay [2] it was 9.14%; in assay [3], 5.94%.
For `CC(C)NCc1ccc(-c2ccc(-c3nc4cc(C(F)(F)F)ccc4[nH]3)s2)cc1`, the inhibition in assay [1] was determined as 19.5%; in assay [2], 17.8%; in assay [3], 15.3%.
In the case of `N#Cc1cc(C(=O)c2cc(Cl)ccc2O)cn(-c2cc(Cl)cc(Cl)c2)c1=O`, the inhibition came out at 2.16% in assay [1], 3.14% in assay [2] and 2% in assay [3].
On the same counts, the results for `Cc1ccc(C(=O)Nc2ccc(C)c(OC3CCN(Cc4ccco4)C3)c2)cc1` (stereo not drawn) are 0.19%, 1.86% and 7.13%.
For `c1ccc2c(c1)CN(CC1CCOCC1)CC1(CCN(Cc3c[nH]c4cnccc34)CC1)O2`, the inhibition stood at 0.57% in assay [1], 1.23% in assay [2] and 0.88% in assay [3].
On the same counts, the results for `CCCCn1c(Sc2ccc(C#N)c([N+](=O)[O-])c2)nnc1-c1cccc(Cl)c1` are 4.8%, 6.03% and 5.83%.
With `CC1(C)N=C(N)N=C(N)N1c1ccc(I)cc1`, the inhibition in assay [1] was 5.79%; in assay [2] it was 5.57%; in assay [3], 6.6%.
Turning to `COc1ccc(CNC2CCN(C)CC2)cc1-c1ccc(S(=O)(=O)NCC2CCCO2)s1` (stereo not drawn), the inhibition in assay [1] was found to be 3.99%; in assay [2], 4.98%; in assay [3] it was 5.52%.
On the same counts, the results for `CC(C)COc1ccc(Cl)cc1Cc1ccc(-c2nc3cc(CCN4CCCC4)ccc3[nH]2)o1` are 0.75%, 3.33% and 2.08%.
On the same counts, the results for `Cc1cccc(Nc2nccc(Nc3cccc(C(=O)NCCN4CCOCC4)c3)n2)c1` are 2.19%, 1.2% and 1.44%.
For the molecule `CCOC(=O)c1ccc(-c2c(C(F)(F)F)noc2-c2cc(CC)c(OC)cc2O)o1`, the inhibition came to 3.34% in assay [1], 2.22% in assay [2] and 1.45% in assay [3].
For the molecule `CCN(CC)CCN(Cc1ccc(-c2ccc(C(F)(F)F)cc2)cc1)C(=O)Cn1c(SCc2ccc(F)cc2)cc(=O)c2ccccc21`, the inhibition is 1.74% in assay [1], -0.14% in assay [2] and 1.57% in assay [3].
As for `Cc1cc2ncc(C(N)=O)c(Nc3ccc(N4CCOCC4)cc3)c2cc1S(C)(=O)=O`, the inhibition came to 1.97% in assay [1], 3.83% in assay [2] and 5.19% in assay [3].
Regarding `Cn1ncc2ccc(Nc3nccc(-c4ccc5c(c4)c(N)nn5C)n3)cc21`, the results for the inhibition in assay [1], in assay [2] and in assay [3] were 93.3%, 97.5% and 93.8%, respectively.
In the case of `COc1ccc2c(=O)ccn(CCN3CCC(NCc4ccc5c(n4)NC(=O)CS5)CC3)c2c1`, the inhibition worked out at 3.6% in assay [1], 2.3% in assay [2] and 3.24% in assay [3].
Take `C[C@H](NC(=O)[C@H](CCCCNC(=O)OC(C)(C)C)NC(=O)OC(C)(C)c1ccc(-c2ccccc2)cc1)C(=O)OCc1ccccc1`: the inhibition in assay [1] was 3.8%; in assay [2], 3.27%; in assay [3] it was 1.84%.
Consider `COc1ccc2nc(-c3cc(-c4ccc(NC(=O)CN5CCOCC5)cc4)cnc3N)[nH]c2c1`, for which the inhibition was 17.5% in assay [1], 44.4% in assay [2] and 11.7% in assay [3].
In the same order, the values of `COC(=O)C(Cc1ccccc1)C(CSCc1ccc(OC)cc1)C(=O)N[C@@H](C(=O)OC(C)(C)C)c1ccc(C(C)(C)C)cc1` (stereo partly drawn) are 4.24%, 4.41% and 5.18%.
Consider `Cc1cccc2nc(-c3cccc(-c4cccc(NC(=O)c5cccnc5)c4)c3)[nH]c12`, for which the inhibition in assay [1] is 2.26%; in assay [2], -0.15%; in assay [3] it was -3.86%.
With `O=C(NCc1ccc(Cl)cc1)c1ccc(C(=O)NCC2CCCN2CC2CCCCC2)cc1` (stereo not drawn), the values for the inhibition in assay [1], in assay [2] and in assay [3] were 2.97%, 1.54% and 1.14%, respectively.
Turning to `O=C(/C=C/c1ccc(Cl)c(Cl)c1)NC1CCN(Cc2ccc(O)cc2)CC1`, the inhibition in assay [1] is 1.47%; in assay [2] it was 0.53%; in assay [3], -3.54%.
On the same counts, the results for `O=C(Nc1ccc(F)cc1)c1ccc(C(=O)NC2CCN(CC3CCCCC3)CC2)cc1` are 19.2%, 16.6% and 11.7%.

The values are drawn from ChEMBL document CHEMBL3433997, “St. Jude Leishmania screening dataset” (2016).
